The whole screen tested about 310,000 compounds, of which about 14,000 (4.5%) showed an effect of 50% or more. Effects have a minus sign here. The list comes from a sample in which strong results are over-represented; it also holds similar structures and randomly drawn compounds.
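Further: peak tail current of the secondary pulse compared with the same well before compound.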

The target of this assay is human ether-à-go-go-related gene (hERG) potassium channel (human, UniProt Q12809). The assay can be described thus: primary screen, population patch clamp on CHO cells stably expressing hERG; higher = less effect of the substance.
Chain of human ether-à-go-go-related gene (hERG) potassium channel (Q12809 whole entry, looked up): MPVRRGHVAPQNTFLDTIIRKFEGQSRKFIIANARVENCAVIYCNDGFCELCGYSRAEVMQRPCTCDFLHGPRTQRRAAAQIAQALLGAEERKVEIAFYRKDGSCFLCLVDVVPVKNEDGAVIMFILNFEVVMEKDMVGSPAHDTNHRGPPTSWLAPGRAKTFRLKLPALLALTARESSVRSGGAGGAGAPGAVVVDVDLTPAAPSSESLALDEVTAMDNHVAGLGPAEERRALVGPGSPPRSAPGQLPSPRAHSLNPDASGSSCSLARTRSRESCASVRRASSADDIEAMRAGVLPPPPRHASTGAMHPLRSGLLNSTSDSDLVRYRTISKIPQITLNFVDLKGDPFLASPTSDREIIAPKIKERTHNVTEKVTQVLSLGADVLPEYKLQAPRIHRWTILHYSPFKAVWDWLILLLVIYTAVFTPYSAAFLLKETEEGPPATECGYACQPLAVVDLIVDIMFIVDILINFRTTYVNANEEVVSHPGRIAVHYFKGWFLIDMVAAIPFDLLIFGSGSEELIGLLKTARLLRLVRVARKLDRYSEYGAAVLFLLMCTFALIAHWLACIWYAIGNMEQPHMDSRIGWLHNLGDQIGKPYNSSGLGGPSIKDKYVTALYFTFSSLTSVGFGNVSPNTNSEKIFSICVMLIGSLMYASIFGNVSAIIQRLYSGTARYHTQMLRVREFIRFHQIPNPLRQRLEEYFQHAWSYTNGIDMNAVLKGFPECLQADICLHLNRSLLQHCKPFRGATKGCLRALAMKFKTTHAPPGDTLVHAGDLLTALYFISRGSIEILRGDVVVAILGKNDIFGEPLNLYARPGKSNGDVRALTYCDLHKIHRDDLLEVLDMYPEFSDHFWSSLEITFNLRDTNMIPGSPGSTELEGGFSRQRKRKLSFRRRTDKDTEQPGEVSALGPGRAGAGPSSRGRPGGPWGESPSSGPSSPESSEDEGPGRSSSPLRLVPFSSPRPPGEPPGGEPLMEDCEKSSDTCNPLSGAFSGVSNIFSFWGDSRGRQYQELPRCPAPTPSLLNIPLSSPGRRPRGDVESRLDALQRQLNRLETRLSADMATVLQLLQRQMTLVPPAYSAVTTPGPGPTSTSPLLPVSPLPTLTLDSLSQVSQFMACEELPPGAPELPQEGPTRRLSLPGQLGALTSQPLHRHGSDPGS
As to `COc1ccc(OCC(O)Cn2c(=N)n(CCN3CCOCC3)c3ccccc32)cc1.Cl` (stereo not drawn), the “hERG current change (%, negative = inhibition) at 10uM” value stood at -34.7%.

For `CN(C)CCCN(C(=O)c1ccc(S(=O)(=O)N(C)C2CCCCC2)cc1)c1nc2ccc(Br)cc2s1.Cl`, the “hERG current change (%, negative = inhibition) at 10uM” value was 2.39%.

For the compound `COc1cccc(CC(=O)N2CCCC(CO)(Cc3ccc(F)cc3F)C2)c1` (stereo not drawn), the “hERG current change (%, negative = inhibition) at 10uM” value was found to be -0.432%.

On to `O=C(NC1CCCCC1)C(c1cccs1)N(CCCN1CCOCC1)C(=O)c1ccc(-c2ccccc2)[nH]1` (stereo not drawn), for which the “hERG current change (%, negative = inhibition) at 10uM” value is on record as -66.5%.

With `COC(=O)c1ccc(Oc2coc3cc(OCc4cnn(-c5ccccc5)c4)ccc3c2=O)cc1`, the “hERG current change (%, negative = inhibition) at 10uM” value is on record as 7.07%.

In the case of `CCN(CC)CC(=O)Nc1ccc(Oc2ccc(NC(=O)CN(CC)CC)cc2)cc1`, the “hERG current change (%, negative = inhibition) at 10uM” value is given as 17.1%.

`CN1CCN(c2ccc(Cl)cc2NC(=O)c2ccc(=O)n(C)n2)CC1`: the “hERG current change (%, negative = inhibition) at 10uM” value was -58.3%.

With `O=C(NCCCN1CCOCC1)c1ccc2ccccc2c1`, the “hERG current change (%, negative = inhibition) at 10uM” value is listed as -2.68%.

`COc1cccc(CN(C)C(=O)c2cc(COc3ccc4ncccc4c3)on2)c1`: the “hERG current change (%, negative = inhibition) at 10uM” value is on record as -14.8%.

For the compound `O=c1cc(CSc2ccccc2)[nH]c2ccccc12`, the “hERG current change (%, negative = inhibition) at 10uM” value was 8.17%.

Consider `CCOc1cc(/C=N/N=C(N)N)ccc1OCc1ccc(Cl)cc1`, for which the “hERG current change (%, negative = inhibition) at 10uM” value is given as -19.9%.

For the compound `COc1cc(C(=O)N/N=C(\C)Cn2nc([N+](=O)[O-])cc2C)ccc1O`, the “hERG current change (%, negative = inhibition) at 10uM” value was -21.1%.

Regarding `CCOc1ccc(S(=O)(=O)N(CC)CC)cc1NC(=O)c1ccc(N2CCCC2=O)cc1`, the “hERG current change (%, negative = inhibition) at 10uM” value worked out at 18.2%.

On to `CCOc1ccc(S(=O)(=O)N2CCCC(C(=O)N3CCN(c4ccccc4)CC3)C2)cc1` (stereo not drawn), for which the “hERG current change (%, negative = inhibition) at 10uM” value is -56.3%.

For `NS(=O)(=O)c1ccc(NC(=O)CN2CCN(S(=O)(=O)/C=C/c3ccccc3)CC2)cc1`, the “hERG current change (%, negative = inhibition) at 10uM” value was -9.04%.

`CC(C(=O)c1ccc(-c2ccccc2)cc1)[n+]1ccccc1.[Br-]` (stereo not drawn): the “hERG current change (%, negative = inhibition) at 10uM” value is listed as 2.72%.

As to `Cc1ccc(CN(C)CCc2ccccn2)cc1`, the “hERG current change (%, negative = inhibition) at 10uM” value worked out at -41.1%.

`COc1ccc2nc(C)cc(N3CCOCC3)c2c1`: the “hERG current change (%, negative = inhibition) at 10uM” value was -14.6%.

Consider `O=C(CCc1ccccc1)Nc1ccncc1`, for which the “hERG current change (%, negative = inhibition) at 10uM” value is listed as -56.8%.

Consider `OCC[n+]1c2ccccc2nc2ccc(N3CCOCC3)cc21.[O-][Cl+3]([O-])([O-])[O-]`, for which the “hERG current change (%, negative = inhibition) at 10uM” value is listed as 3.86%.

Take `CCOc1cccc(OCCOCCN2CCCC2)c1`: the “hERG current change (%, negative = inhibition) at 10uM” value is given as -10.1%.

As to `COc1ccccc1CNC(=O)CN(C)Cc1ccc(SC)cc1`, the “hERG current change (%, negative = inhibition) at 10uM” value is given as -50.8%.

For the compound `Cc1cc(OCCN2CCCC2)cc(C(C)C)c1.O=C(O)C(=O)O`, the “hERG current change (%, negative = inhibition) at 10uM” value came out at -0.795%.

As for `COCCn1c(CN(Cc2ccccc2)Cc2ccccc2)nc2c1c(=O)n(C)c(=O)n2C`, the “hERG current change (%, negative = inhibition) at 10uM” value is given as -62.8%.

Consider `Cc1cc(Cl)ccc1OCCCC(=O)N1CCCCC1`, for which the “hERG current change (%, negative = inhibition) at 10uM” value stood at -14.2%.

As for `COc1cc2c(cc1OC)CN(C(=O)COc1ccc(C#N)cc1)CC2`, the “hERG current change (%, negative = inhibition) at 10uM” value is given as -63.4%.

On to `O=C(CN1CCN(c2ccccn2)CC1)Nc1ccc(OC(F)(F)F)cc1`, for which the “hERG current change (%, negative = inhibition) at 10uM” value is given as -29.9%.

For the compound `CN(c1ccc(OCC(=O)O)cc1)S(=O)(=O)c1ccc2ccccc2c1`, the “hERG current change (%, negative = inhibition) at 10uM” value worked out at 16.1%.

In the case of `CCOc1ccc(OCC)c(S(=O)(=O)NCc2ccccc2)c1`, the “hERG current change (%, negative = inhibition) at 10uM” value is given as -10.1%.

As to `CCn1c(SCC(=O)Nc2ccc3c(c2)OCO3)nnc1-c1ccccc1O`, the “hERG current change (%, negative = inhibition) at 10uM” value was 7.21%.

For `N#CC1(NC(=O)CSc2nnc(-c3ccccc3F)o2)CCCCC1`, the “hERG current change (%, negative = inhibition) at 10uM” value is -13.1%.

As to `O=c1oc2cc(S(=O)(=O)NCCCO)ccc2c2ccc(S(=O)(=O)NCCCO)cc12`, the “hERG current change (%, negative = inhibition) at 10uM” value is listed as 16.1%.

For the compound `CCOC(=O)CSc1nc2c(c(=O)[nH]c(=O)n2C)n1CCc1ccccc1`, the “hERG current change (%, negative = inhibition) at 10uM” value is -1.16%.

As for `COc1ccc(NC(=O)CN(C)C(=O)c2cn(-c3ccccc3)nc2-c2ccc(Cl)cc2)cc1`, the “hERG current change (%, negative = inhibition) at 10uM” value was 12.1%.

As for `COc1ccc(-c2cn3c(C)c(C(=O)NC(C)C)sc3n2)cc1`, the “hERG current change (%, negative = inhibition) at 10uM” value worked out at 6.65%.

Turning to `Cc1ccc(Nc2c(-c3ccco3)nc3ccccn23)cc1`, the “hERG current change (%, negative = inhibition) at 10uM” value was found to be 2.78%.

For the compound `O=C1CCC(=O)N1OCCCOc1ccccc1`, the “hERG current change (%, negative = inhibition) at 10uM” value is -2.09%.

As to `O=C(CCn1c(=O)oc2ccccc21)NCCN1CCOCC1`, the “hERG current change (%, negative = inhibition) at 10uM” value was -2.83%.

Regarding `CCOc1cc(OCC)nc(S(C)(=O)=O)n1`, the “hERG current change (%, negative = inhibition) at 10uM” value is -0.891%.

`COc1ccc(OCCOCCN2CCc3ccccc3C2)cc1`: the “hERG current change (%, negative = inhibition) at 10uM” value is -69.9%.

Turning to `CC1(C)CC(=O)c2c(O)cc(OCc3ccc([N+](=O)[O-])cc3)cc2O1`, the “hERG current change (%, negative = inhibition) at 10uM” value was 15.1%.

`O=C(c1ccc(-c2ccccc2)cc1)N1CCN(c2ccccc2F)CC1`: the “hERG current change (%, negative = inhibition) at 10uM” value is recorded as 7.96%.

In the case of `O=C(COC(=O)CNC(=O)c1ccccc1F)NC12CC3CC(CC(C3)C1)C2`, the “hERG current change (%, negative = inhibition) at 10uM” value was 0.652%.

Turning to `CCc1nc2c(c(=O)c3ccccc3n2C)c(=O)n1C1CCCCCC1`, the “hERG current change (%, negative = inhibition) at 10uM” value is reported as -1.73%.

`O=C(/C=C/c1ccccc1)N1CCN(Cc2nc3ccccc3c(=O)[nH]2)CC1`: the “hERG current change (%, negative = inhibition) at 10uM” value is -64.7%.

Consider `CC12CCC(=O)N1C(C(=O)NNC(=O)c1ccc(Br)cc1)CS2` (stereo not drawn), for which the “hERG current change (%, negative = inhibition) at 10uM” value was -8.4%.

Turning to `CC1=C(C(=O)OCc2ccccc2)C(c2ccc(C#N)cc2)NC(=O)N1CCCC(=O)O` (stereo not drawn), the “hERG current change (%, negative = inhibition) at 10uM” value was 10.9%.

Regarding `CCc1cc[n+](C2=C([O-])c3ccccc3C(=O)/C2=N\S(=O)(=O)c2cccs2)cc1`, the “hERG current change (%, negative = inhibition) at 10uM” value is listed as -11.6%.

As for `COc1ccccc1C(=O)Nc1ccnn1C1CCN(CCC(C)c2ccc(C)o2)CC1` (stereo not drawn), the “hERG current change (%, negative = inhibition) at 10uM” value is listed as -80.8%.

Turning to `C/C(CC(=O)Nc1ccc2c(c1)OCCO2)=N\NC(=O)c1ccc([N+](=O)[O-])cc1Cl`, the “hERG current change (%, negative = inhibition) at 10uM” value amounted to -5.37%.

Regarding `CC(=O)N1CCN(c2ccc(NC(=O)c3ccc(OCc4ccccc4)cc3)cc2)CC1`, the “hERG current change (%, negative = inhibition) at 10uM” value is reported as 16.7%.

On to `Cc1cc(C)c([C@@H]2C[C@H]3CN(C4CCCC4)C(=O)[C@]34CCCN24)c(-n2cccn2)c1`, for which the “hERG current change (%, negative = inhibition) at 10uM” value is on record as -80.7%.

Turning to `N#Cc1ccccc1Sc1ccccc1C(=O)Nc1ccc2ccccc2c1`, the “hERG current change (%, negative = inhibition) at 10uM” value stood at 15.8%.

On to `Cc1ccc(N(Cc2ccccc2)C(=O)c2cccc(S(=O)(=O)N3CC(C)OC(C)C3)c2)cc1` (stereo not drawn), for which the “hERG current change (%, negative = inhibition) at 10uM” value is -7.01%.

The values are drawn from article PMC4336329 (PLoS ONE, 2015).
